The results in this text go back to ChEMBL document CHEMBL2218924, “A broad activity screen in support of a chemogenomic map for kinase signalling research and drug discovery” (Biochem J, 2013).

Test [1] has as its target T1, Rhodopsin kinase GRK7 (Homo sapiens) (UniProt Q8WTQ7).
T1 sequence (whole entry): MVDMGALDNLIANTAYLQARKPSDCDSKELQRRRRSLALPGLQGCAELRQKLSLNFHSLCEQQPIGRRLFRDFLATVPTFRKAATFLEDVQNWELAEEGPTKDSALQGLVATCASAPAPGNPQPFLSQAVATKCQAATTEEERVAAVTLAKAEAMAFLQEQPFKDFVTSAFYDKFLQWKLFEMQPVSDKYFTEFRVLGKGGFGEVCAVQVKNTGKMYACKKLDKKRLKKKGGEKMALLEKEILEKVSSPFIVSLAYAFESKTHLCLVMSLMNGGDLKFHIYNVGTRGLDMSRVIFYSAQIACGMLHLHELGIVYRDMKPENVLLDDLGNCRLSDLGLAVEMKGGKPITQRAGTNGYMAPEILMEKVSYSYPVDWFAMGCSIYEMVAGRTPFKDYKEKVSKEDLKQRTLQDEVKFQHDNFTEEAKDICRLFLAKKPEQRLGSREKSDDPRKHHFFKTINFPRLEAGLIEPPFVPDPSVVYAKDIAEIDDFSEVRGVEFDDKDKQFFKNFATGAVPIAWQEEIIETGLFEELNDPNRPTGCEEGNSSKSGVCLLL
The note with it: at 10 µM.

The target in test [2] is Glycogen synthase kinase-3 alpha (Homo sapiens) (UniProt P49840). The note with it: at 1 µM.
Test [3] has the same target. The note with it: at 10 µM.
Test [4] concerns the target Glycogen synthase kinase-3 beta (Homo sapiens) (UniProt P49841). The note with it: at 1 µM.
Test [5] has the same target. The conditions noted are these: at 10 µM.
The target in test [6] is Homeodomain-interacting protein kinase 1 (Homo sapiens) (UniProt Q86Z02). The conditions noted are these: at 1 µM.
For test [7] the target is unchanged. The note with it: at 10 µM.
Test [8] deals with Homeodomain-interacting protein kinase 2 (Homo sapiens) (UniProt Q9H2X6). The conditions noted are these: at 1 µM.
The target is the same in test [9]. The note with it: at 10 µM.
Test [10] deals with Homeodomain-interacting protein kinase 3 (Homo sapiens) (UniProt Q9H422). The note with it: at 1 µM.
The target is the same in test [11]. The conditions noted are these: at 10 µM.
In test [12] the target is T2, Serine/threonine-protein kinase haspin (Homo sapiens) (UniProt Q8TF76).
T2 sequence (whole entry): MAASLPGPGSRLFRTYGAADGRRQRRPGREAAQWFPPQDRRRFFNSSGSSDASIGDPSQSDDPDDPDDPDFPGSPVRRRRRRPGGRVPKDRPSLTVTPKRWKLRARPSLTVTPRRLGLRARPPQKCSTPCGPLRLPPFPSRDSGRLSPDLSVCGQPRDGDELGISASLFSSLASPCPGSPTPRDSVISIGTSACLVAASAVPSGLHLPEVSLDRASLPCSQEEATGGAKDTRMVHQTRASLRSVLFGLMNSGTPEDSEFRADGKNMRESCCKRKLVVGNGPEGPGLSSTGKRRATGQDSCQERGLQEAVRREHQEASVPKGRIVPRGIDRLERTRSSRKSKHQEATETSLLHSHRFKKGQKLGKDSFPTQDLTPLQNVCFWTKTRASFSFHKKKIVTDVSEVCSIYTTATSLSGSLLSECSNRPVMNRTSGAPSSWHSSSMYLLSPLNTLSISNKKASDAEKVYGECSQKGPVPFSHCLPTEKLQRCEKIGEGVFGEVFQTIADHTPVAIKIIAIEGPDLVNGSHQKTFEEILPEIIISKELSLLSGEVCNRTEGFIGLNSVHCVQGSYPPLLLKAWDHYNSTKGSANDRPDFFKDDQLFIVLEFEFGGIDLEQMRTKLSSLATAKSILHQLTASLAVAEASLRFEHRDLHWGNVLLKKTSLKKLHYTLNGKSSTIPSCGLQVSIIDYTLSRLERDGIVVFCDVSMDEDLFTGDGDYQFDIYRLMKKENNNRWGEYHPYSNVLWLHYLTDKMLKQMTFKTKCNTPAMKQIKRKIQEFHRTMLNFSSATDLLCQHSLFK
The note with it: at 1 µM.

Test [13] concerns the target T2, Serine/threonine-protein kinase haspin (Homo sapiens). The note with it: at 10 µM.
The target of test [14] is Tyrosine-protein kinase HCK (Homo sapiens) (UniProt P08631). The note with it: at 1 µM.
For test [15] the target is unchanged. The conditions noted are these: at 10 µM.
For test [16] the target is unchanged. The note with it: at 1 µM. This is another data set of the same source.
The target is the same in test [17]. The conditions noted are these: at 10 µM. This is another data set of the same source.
For test [18], the target named is Insulin-like growth factor 1 receptor (Homo sapiens) (UniProt P08069). The conditions noted are these: at 1 µM.
The target is the same in test [19]. The conditions noted are these: at 10 µM.
Test [20] addresses T3, Protein kinase C zeta type (Homo sapiens) (UniProt Q05513).
T3 sequence (whole entry): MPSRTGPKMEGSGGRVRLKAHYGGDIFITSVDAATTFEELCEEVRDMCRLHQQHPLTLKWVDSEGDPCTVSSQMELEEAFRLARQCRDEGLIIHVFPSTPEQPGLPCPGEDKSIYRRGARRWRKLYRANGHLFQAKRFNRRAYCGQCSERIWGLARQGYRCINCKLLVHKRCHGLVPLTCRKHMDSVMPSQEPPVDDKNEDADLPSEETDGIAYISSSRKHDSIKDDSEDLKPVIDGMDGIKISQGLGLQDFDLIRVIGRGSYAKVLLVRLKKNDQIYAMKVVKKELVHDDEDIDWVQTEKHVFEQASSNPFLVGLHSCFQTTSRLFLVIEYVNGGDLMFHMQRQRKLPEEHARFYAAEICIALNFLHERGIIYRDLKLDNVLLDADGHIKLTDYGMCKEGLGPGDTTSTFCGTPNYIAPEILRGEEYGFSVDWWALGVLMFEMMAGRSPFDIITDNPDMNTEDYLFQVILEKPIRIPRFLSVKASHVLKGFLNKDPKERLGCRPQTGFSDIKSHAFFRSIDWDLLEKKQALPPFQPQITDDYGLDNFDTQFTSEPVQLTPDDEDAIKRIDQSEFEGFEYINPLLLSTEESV
The conditions noted are these: at 10 µM.

Chain of Insulin-like growth factor 1 receptor (Homo sapiens) (P08069 31-736 limits assumed): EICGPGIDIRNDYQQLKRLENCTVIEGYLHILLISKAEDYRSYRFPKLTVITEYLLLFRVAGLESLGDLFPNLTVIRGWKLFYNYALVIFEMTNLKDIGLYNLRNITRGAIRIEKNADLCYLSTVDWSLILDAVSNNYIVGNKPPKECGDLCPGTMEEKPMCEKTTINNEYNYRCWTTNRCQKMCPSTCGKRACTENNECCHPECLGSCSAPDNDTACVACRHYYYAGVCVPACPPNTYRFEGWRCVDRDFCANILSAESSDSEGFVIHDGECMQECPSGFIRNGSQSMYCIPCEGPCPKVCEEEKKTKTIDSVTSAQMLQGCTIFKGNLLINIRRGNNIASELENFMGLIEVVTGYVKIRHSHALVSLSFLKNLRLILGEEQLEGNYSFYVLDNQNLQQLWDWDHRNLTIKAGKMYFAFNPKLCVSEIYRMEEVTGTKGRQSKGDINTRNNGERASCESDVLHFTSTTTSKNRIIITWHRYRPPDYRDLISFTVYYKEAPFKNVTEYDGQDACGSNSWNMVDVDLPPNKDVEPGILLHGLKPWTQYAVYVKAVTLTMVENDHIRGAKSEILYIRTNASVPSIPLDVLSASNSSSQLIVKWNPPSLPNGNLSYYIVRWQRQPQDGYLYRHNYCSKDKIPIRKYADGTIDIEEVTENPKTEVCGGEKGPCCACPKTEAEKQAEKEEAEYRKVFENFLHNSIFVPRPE
Chain of Insulin-like growth factor 1 receptor (Homo sapiens) (P08069 741-1367 limits assumed): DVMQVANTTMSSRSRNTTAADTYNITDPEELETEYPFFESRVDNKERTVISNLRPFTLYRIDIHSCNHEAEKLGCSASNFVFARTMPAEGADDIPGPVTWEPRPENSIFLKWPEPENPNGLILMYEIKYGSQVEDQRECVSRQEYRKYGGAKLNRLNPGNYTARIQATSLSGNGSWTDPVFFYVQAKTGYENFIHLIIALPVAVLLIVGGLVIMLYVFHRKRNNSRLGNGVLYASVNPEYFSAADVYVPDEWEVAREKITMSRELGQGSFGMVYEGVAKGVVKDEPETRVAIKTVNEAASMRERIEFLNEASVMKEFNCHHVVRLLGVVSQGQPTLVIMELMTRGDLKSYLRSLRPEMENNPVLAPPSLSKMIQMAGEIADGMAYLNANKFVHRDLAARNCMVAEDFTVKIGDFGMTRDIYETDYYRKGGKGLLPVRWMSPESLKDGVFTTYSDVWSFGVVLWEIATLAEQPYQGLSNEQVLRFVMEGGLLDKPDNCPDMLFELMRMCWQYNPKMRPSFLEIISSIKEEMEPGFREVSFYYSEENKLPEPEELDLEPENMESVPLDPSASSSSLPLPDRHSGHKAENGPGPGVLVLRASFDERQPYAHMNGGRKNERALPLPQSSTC
Chain of Glycogen synthase kinase-3 beta (Homo sapiens) (P49841 whole entry, looked up): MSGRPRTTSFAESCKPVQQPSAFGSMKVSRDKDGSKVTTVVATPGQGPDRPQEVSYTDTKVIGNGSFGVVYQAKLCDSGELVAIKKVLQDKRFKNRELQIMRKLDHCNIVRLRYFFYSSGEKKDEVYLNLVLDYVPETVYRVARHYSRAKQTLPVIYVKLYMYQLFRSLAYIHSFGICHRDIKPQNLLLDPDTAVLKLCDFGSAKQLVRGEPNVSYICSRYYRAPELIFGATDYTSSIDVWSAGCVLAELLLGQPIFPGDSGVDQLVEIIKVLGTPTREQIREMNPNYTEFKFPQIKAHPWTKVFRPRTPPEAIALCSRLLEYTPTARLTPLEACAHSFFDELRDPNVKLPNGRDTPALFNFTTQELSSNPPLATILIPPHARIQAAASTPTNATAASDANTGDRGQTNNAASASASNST
Chain of Homeodomain-interacting protein kinase 3 (Homo sapiens) (Q9H422 whole entry, looked up): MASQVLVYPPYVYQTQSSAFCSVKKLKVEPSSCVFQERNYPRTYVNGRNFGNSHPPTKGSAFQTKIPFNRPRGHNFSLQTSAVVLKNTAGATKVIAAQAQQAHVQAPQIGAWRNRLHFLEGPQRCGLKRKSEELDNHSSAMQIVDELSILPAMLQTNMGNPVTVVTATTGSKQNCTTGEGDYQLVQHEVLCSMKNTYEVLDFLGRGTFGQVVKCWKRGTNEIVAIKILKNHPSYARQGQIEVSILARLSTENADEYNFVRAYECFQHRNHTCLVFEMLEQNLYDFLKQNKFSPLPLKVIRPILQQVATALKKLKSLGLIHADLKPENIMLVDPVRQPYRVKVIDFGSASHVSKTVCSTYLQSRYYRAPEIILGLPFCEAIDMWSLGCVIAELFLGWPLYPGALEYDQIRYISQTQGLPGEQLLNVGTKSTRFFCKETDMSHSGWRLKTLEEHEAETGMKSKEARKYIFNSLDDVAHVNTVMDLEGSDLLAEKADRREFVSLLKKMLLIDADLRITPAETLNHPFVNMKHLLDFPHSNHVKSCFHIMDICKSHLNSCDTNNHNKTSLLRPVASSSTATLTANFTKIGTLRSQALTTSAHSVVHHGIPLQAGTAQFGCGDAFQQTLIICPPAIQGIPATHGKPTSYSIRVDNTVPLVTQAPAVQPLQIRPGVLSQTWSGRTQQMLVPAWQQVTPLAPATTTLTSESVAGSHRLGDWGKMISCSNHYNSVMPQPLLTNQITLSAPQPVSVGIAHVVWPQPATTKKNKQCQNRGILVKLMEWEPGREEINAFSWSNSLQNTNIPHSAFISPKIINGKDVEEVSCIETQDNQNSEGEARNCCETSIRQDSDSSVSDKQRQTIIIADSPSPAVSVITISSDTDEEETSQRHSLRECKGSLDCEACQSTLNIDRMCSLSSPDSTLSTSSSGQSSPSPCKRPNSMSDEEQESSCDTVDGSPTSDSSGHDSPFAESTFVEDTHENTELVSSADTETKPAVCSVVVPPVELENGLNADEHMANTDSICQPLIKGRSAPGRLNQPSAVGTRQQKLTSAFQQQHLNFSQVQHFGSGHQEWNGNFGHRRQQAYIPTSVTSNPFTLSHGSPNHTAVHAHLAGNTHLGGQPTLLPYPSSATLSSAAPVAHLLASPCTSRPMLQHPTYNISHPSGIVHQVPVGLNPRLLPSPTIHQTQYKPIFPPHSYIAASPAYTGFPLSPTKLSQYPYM
Chain of Glycogen synthase kinase-3 alpha (Homo sapiens) (P49840 2-483 limits assumed): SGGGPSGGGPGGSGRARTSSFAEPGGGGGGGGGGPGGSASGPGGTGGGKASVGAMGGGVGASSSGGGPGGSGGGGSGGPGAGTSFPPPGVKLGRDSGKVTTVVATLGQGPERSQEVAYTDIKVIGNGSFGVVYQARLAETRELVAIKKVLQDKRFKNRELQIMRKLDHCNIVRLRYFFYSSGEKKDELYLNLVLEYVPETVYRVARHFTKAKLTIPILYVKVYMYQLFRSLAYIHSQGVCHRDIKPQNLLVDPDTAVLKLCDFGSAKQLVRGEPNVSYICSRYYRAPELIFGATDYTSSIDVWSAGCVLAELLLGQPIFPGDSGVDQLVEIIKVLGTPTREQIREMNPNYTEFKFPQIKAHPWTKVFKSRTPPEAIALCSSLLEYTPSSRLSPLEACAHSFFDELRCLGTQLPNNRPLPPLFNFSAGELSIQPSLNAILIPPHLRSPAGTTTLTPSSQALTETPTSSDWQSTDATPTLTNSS
Chain of Homeodomain-interacting protein kinase 2 (Homo sapiens) (Q9H2X6 whole entry, looked up): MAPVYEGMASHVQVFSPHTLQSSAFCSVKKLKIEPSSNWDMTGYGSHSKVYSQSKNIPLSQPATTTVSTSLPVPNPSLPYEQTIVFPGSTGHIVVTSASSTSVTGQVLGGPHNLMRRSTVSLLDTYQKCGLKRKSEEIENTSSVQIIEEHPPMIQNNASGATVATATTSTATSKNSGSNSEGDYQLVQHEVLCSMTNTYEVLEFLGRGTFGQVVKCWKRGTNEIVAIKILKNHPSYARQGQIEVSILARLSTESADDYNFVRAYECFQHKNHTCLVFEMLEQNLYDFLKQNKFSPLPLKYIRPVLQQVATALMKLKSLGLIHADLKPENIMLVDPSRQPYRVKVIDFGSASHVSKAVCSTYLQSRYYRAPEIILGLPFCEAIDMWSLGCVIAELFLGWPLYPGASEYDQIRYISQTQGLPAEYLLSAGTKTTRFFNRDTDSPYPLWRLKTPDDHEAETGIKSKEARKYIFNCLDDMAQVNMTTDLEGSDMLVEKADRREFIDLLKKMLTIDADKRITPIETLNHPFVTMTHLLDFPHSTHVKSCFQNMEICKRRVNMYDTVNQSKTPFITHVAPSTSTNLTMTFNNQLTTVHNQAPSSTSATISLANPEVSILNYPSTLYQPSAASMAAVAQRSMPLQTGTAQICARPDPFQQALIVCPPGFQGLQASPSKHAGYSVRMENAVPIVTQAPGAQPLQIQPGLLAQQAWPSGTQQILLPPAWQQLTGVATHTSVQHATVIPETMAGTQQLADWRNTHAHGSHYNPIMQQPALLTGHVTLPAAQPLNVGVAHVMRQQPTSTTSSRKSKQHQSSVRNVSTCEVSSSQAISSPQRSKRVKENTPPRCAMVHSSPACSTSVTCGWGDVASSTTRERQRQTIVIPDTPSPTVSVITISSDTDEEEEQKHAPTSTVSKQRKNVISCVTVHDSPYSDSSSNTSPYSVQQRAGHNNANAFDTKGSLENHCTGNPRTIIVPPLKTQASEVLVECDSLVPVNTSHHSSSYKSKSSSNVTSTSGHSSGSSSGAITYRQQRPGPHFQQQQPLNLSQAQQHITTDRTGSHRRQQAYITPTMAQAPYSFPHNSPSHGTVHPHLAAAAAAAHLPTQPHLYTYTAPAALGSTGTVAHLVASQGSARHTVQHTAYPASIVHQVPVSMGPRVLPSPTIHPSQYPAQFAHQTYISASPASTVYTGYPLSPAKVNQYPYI

As a reminder, the residual activity is the signal under treatment as a percentage of the control signal. On to `O=C1c2ccccc2-[n+]2ccc3c([nH]c4ccccc43)c21`, for which the residual activity in [1] came out at 84%; in [2], 107%; in test [3], 103%; in test [4], 120%; in test [5], 103%; in test [6], 97%. The residual activity is 90% in test [7]; 96% in test [8]; 91% in [9]; 77% in test [10]; 87% in test [11]; 73% in test [12]. For the same compound, the residual activity in test [13] was 107%; in [14], 80%; in test [15], 57%; in test [16] it was 89%; in test [17] it was 83%; in test [18], 59%. Further, the figures for the residual activity in test [19] and in [20] were 67% and 102%, respectively.

`O=C(Nc1cccc(Nc2cc(Nc3cccc(C(F)(F)F)c3)ncn2)c1)C1CC1`: the residual activity came out at 92% in test [1]; 107% in test [2]; 102% in test [3]; 89% in [4]; 89% in test [5]; 104% in test [6]. Besides, the residual activity was determined as 98% in [7]; 110% in test [8]; 98% in test [9]; 99% in test [10]; 102% in [11]; 110% in [12]. Further, the residual activity in [13] amounted to 82%; in [14], 96%; in test [15] it was 52%; in [16], 98%; in test [17], 83%; in [18] it was 141%. The residual activity in test [19] was 115%; in [20], 87%.

Consider `CN(C)c1ccc(/C=C2\C(=O)Nc3ccccc32)cc1`, for which the residual activity was determined as 84% in test [1]; 103% in [2]; 108% in test [3]; 92% in [4]; 97% in [5]; 96% in [6]. In addition, the residual activity worked out at 102% in test [7]; 97% in test [8]; 83% in [9]; 102% in test [10]; 94% in [11]; 83% in test [12]. For the same compound, the residual activity in [13] is 46%; in test [14], 76%; in test [15], 32%; in test [16], 102%; in test [17] it was 77%; in [18], 146%. Further, the residual activity in test [19] came to 139%; in test [20], 101%.

On to `Ic1cccc(CSc2nnc(-c3ccncc3)o2)c1`, for which the residual activity in test [1] is 76%; in [2], 32%; in [3], 10%; in test [4] it was 43%; in test [5], 33%; in test [6], 101%. In addition, the residual activity turned out to be 91% in [7]; 76% in test [8]; 54% in test [9]; 96% in test [10]; 100% in test [11]; 104% in test [12]. Further, the residual activity stood at 85% in [13]; 74% in test [14]; 56% in [15]; 85% in [16]; 89% in [17]; 96% in test [18]. Also, the residual activity in [19] came to 124%; in [20], 98%.

With `O=C1NC(=O)/C(=C\c2ccc3nccnc3c2)S1`, the residual activity in test [1] came out at 55%; in test [2], 90%; in test [3], 51%; in test [4], 85%; in [5], 54%; in test [6], 83%. For the same compound, the residual activity was 28% in test [7]; 49% in test [8]; 7% in [9]; 53% in test [10]; 7% in test [11]; 27% in test [12]. Also, the residual activity in test [13] amounted to 3%; in [14] it was 76%; in [15], 57%; in test [16] it was 105%; in test [17] it was 90%; in test [18], 147%. Besides, the residual activity in [19] was 114%; in test [20], 108%.

`O=c1cc(-c2cccc3c2Sc2ccccc2S3)oc(N2CCOCC2)c1`: the residual activity in test [1] stood at 97%; in test [2], 86%; in [3], 35%; in [4], 106%; in test [5], 66%; in test [6], 105%. For the same compound, the residual activity came to 99% in [7]; 98% in [8]; 77% in test [9]; 96% in test [10]; 104% in test [11]; 94% in test [12]. For the same compound, the residual activity in test [13] was 98%; in test [14], 96%; in test [15], 82%; in [16] it was 101%; in [17], 100%; in test [18], 100%. Besides, the figures for the residual activity in test [19] and in [20] were 113% and 100%, respectively.
